For some of these results: Measured potencies and affinities stand elsewhere.
How the values were obtained:
Design in all cases: scale not given: direction of the effect not stated beside the values
[1] = target: Protein translocase subunit SecA (Escherichia coli (strain K12)) (UniProt P10408); experiment: Assay to Identify E. coli SecA ATPase Inhibitors; assay type: functional; settings: 30 µM
[2] = target: T1, Ubiquitin-activating enzyme e1, putative (Leishmania donovani (strain BPK282A1)) (UniProt E9BSI1); experiment: Leishmania donovani Ubiquitin Activating Enzyme (LdE1); assay type: functional; settings: 30 µM
T1 sequence (whole entry): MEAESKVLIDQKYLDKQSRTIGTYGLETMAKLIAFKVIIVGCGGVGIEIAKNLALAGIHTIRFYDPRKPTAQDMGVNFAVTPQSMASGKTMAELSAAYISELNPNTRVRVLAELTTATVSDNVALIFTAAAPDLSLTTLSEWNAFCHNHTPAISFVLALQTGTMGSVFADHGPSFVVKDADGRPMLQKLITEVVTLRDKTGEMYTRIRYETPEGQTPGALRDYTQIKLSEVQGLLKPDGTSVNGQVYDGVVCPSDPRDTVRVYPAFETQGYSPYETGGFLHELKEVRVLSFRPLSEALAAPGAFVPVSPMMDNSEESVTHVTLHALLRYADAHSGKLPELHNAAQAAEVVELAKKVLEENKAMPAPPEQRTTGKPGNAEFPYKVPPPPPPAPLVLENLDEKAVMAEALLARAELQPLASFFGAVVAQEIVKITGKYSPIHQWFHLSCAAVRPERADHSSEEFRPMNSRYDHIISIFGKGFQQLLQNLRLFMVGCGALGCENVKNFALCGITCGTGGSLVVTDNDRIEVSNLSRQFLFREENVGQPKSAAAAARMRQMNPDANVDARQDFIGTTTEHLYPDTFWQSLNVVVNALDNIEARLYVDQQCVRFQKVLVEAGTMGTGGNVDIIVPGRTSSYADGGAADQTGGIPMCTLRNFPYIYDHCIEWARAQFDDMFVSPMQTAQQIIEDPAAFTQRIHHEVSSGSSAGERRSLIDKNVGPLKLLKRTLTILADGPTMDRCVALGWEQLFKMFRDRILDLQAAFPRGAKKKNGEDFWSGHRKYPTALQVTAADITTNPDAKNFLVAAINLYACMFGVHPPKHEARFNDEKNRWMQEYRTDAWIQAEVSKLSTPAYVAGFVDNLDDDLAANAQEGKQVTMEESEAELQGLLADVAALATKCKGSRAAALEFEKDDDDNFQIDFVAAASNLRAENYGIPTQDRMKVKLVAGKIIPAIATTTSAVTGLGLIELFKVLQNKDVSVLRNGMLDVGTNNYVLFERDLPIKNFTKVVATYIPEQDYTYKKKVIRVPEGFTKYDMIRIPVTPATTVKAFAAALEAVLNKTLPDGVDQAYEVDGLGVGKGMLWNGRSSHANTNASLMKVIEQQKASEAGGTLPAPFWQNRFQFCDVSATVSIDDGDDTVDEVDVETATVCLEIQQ

[3] = target: AMP-activated protein kinase, AMPK (Homo sapiens) (UniProt P54646+O43741+P54619+Q9UGJ0+Q9Y478+Q13131+Q9UGI9); experiment: AMP-dependent Kinase enzyme assay. An in vitro enzyme assay that detects ADP turnover that is directly proportional to AMPK activity. This uses naive AMPK that is activated during the assay with MK-8722; assay type: functional; settings: 30 µM
[4] = target: Sialic acid-binding Ig-like lectin 9 (Homo sapiens) (UniProt Q9Y336); experiment: Hs-Siglec9 ALPHAscreen SOP 20170721; settings: 10 µM
Sequence of Sialic acid-binding Ig-like lectin 9 (Homo sapiens) (Q9Y336 whole entry): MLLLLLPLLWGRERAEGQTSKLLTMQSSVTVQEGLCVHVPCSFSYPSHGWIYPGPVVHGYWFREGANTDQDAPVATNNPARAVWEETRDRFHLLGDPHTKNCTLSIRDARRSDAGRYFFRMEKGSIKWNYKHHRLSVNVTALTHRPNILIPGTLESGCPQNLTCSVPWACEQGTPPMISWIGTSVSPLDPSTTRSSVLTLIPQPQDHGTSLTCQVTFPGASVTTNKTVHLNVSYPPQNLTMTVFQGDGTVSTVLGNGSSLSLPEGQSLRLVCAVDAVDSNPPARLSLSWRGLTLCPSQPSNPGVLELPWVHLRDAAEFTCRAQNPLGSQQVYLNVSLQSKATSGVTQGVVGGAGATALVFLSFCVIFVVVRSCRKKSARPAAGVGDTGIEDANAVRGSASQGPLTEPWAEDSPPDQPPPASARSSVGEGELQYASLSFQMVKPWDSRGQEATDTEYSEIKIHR

Trypanosoma cruzi = experiment: Trypanosoma cruzi phosphomannomutase and mannose-1-phosphate guanylyltransferase assay; assay type: functional; settings: 10 µM
[5] = target: T2, Arginase-2, mitochondrial (Homo sapiens) (UniProt P78540); experiment: in vitro enzyme assay to detect the production of urea directly proportional to the activity of Arginase II; assay type: functional; settings: 33.3 µM; further: in the data most compounds retested in dose-response had high values
T2 sequence (whole entry): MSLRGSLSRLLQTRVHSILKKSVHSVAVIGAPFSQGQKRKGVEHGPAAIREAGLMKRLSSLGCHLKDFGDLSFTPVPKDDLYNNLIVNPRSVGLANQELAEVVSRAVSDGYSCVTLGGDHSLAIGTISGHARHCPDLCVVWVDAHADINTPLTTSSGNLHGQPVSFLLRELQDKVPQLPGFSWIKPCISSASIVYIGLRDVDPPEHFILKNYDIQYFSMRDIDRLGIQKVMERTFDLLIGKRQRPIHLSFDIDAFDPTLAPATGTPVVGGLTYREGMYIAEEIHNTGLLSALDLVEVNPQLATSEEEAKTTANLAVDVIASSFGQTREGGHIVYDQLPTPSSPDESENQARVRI

[6] = target: T3, Proteasome subunit beta (Trypanosoma cruzi) (UniProt O96673); experiment: Trypanosoma cruzi proteasome chymotrypsin-like activity (TcProtChymo) assay.; further: in the data most compounds retested in dose-response had high values; assay type: functional; settings: 9.37 µM
T3 sequence (whole entry): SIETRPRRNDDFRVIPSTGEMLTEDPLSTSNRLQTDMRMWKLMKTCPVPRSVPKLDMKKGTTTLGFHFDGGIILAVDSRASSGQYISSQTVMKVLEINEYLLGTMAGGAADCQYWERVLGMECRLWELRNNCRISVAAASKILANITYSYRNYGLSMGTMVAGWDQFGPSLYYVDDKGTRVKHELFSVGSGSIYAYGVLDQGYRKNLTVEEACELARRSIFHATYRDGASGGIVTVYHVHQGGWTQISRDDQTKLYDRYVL

Homo sapiens = species on record: Homo sapiens; experiment: To identify inhibition of the IFN signalling (Jak-Stat) pathway via expression of an eGFP reporter gene under the control of an IFN-stimulated response element (ISRE) containing MxA promoter.; assay type: functional; settings: 30 µM
[7] = target: T4, Tyrosyl-tRNA synthetase, putative (Trypanosoma cruzi (strain CL Brener)) (UniProt Q4DSP6); experiment: Trypanosoma cruzi tyrosyl tRNA synthetase (TcYRS) _High Tyrosine SOP; assay type: functional; settings: 30 µM; further: in the data most compounds retested in dose-response had high values
T4 sequence (whole entry): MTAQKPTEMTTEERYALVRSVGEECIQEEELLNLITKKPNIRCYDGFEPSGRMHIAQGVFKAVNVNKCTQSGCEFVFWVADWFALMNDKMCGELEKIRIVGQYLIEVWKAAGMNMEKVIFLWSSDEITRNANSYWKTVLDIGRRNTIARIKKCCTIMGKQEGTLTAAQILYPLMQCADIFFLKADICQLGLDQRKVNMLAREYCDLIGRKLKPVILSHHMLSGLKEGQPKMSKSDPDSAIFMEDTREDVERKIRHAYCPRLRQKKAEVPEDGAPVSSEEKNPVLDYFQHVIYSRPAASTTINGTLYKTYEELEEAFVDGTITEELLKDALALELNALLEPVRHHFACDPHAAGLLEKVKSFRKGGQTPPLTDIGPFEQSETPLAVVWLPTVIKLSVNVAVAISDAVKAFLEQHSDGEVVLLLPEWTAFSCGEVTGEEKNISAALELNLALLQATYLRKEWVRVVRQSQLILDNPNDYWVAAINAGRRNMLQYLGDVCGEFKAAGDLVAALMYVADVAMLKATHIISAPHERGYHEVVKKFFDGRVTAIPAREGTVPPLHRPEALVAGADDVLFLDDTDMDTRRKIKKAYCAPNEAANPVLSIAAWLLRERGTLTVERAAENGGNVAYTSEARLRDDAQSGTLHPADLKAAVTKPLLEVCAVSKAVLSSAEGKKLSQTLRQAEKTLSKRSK

[8] = target: T4, Tyrosyl-tRNA synthetase, putative (Trypanosoma cruzi (strain CL Brener)); experiment: Trypanosoma cruzi tyrosyl tRNA synthetase (TcYRS) SOP; assay type: functional; settings: 30 µM
[9] = target: Chromo domain-containing protein 1 (Saccharomyces cerevisiae (strain ATCC 204508 / S288c) (Baker's yeast)) (UniProt P32657); experiment: ScCHD-1 Enzyme Inhibition Assay; assay type: functional; settings: 30 µM; further: in the data most compounds retested in dose-response had high values
Sequence of Chromo domain-containing protein 1 (Saccharomyces cerevisiae (strain ATCC 204508 / S288c) (Baker's yeast)) (P32657 whole entry, the tested form may be a part): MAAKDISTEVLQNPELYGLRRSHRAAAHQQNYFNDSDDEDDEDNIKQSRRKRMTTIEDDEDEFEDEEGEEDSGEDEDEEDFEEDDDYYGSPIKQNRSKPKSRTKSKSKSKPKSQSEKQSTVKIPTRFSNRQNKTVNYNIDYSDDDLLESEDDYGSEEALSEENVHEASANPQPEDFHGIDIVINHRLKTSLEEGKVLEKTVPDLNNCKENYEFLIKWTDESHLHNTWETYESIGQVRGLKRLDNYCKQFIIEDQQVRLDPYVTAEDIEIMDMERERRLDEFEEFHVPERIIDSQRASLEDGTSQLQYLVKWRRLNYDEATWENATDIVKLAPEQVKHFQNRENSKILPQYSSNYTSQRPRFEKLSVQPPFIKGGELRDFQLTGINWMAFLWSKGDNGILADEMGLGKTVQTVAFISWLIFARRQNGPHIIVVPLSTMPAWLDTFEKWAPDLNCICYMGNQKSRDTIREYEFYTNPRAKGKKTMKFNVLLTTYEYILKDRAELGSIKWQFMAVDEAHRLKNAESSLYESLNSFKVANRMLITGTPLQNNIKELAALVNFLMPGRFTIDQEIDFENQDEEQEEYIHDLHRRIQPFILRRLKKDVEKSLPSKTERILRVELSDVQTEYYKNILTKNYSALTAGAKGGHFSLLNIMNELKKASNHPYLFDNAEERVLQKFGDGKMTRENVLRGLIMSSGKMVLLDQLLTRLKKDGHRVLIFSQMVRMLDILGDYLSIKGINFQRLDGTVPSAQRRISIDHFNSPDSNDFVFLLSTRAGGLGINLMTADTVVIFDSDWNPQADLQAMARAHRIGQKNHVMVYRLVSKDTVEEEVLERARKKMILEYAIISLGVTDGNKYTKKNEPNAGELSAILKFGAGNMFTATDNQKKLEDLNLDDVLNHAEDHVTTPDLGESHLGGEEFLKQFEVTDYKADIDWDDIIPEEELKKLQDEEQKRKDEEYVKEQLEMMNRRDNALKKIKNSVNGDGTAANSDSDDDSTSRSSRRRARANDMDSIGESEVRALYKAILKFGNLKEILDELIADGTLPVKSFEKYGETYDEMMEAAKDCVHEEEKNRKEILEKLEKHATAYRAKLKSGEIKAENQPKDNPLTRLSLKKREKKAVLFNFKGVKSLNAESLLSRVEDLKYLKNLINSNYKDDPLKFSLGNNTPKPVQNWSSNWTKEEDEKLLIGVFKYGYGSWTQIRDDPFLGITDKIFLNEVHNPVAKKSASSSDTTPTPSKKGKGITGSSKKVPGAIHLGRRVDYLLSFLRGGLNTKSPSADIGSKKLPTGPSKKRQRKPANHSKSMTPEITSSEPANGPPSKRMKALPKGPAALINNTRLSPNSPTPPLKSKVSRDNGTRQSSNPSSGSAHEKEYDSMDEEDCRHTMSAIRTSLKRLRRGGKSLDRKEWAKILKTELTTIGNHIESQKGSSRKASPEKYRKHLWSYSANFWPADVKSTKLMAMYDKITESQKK

Sequence of Protein translocase subunit SecA (Escherichia coli (strain K12)) (P10408 whole entry): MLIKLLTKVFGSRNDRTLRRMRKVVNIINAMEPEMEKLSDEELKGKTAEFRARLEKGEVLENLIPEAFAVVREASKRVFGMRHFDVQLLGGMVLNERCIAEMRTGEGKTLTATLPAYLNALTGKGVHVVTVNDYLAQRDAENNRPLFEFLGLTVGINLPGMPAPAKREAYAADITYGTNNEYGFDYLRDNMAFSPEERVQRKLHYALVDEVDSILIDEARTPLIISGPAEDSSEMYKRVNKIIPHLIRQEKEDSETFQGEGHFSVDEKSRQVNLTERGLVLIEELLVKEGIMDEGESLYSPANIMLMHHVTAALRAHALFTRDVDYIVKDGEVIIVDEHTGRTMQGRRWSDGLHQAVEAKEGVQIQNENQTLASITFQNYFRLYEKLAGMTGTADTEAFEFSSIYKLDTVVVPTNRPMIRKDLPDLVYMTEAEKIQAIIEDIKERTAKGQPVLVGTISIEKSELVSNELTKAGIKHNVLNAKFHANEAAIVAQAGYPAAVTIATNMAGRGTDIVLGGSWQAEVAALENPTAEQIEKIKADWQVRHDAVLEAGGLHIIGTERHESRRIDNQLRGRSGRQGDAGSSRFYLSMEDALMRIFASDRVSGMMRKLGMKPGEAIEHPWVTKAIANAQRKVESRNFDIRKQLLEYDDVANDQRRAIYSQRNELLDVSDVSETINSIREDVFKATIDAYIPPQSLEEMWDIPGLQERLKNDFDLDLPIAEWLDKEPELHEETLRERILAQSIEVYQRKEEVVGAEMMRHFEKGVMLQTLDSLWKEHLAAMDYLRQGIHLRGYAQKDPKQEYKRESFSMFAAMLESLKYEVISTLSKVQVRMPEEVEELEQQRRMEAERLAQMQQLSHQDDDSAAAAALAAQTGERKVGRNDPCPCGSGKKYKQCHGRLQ

SMILES	Percent Effect [1] [%]	Percent Effect [2] [%]	Percent Effect [3] [%]	Percent Effect [4] [%]	Percent Effect (Trypanosoma cruzi) [%]	Percent Effect [5] [%]	Percent Effect [6] [%]	Percent Effect (Homo sapiens) [%]	Percent Effect [7] [%]	Percent Effect [8] [%]	Percent Effect [9] [%]
Cc1ccc(-c2cc(CNC(=O)N3CCC(CO)CC3)on2)cc1	-2.94	21.6	1.9	-3.05	-4.74	-0.185	14.9	14	6.93	13.4	-4.09
COc1cccc2cc(CNC(C)(C)C(=O)N3CCC(O)CC3)oc12	-4.3	5.06	-3.21	-2.38	7.08	-0.76	-6.14	-31.3	6.4	3.8	-3.05
O=C(NCc1ccccc1CN1CCC(O)CC1)Nc1ccncc1	5.78	10.8	-5.37	6.21	-5.21	0	16.2	28	6.88	14.6	-3.29
Cc1cc(N2CCCN(C(=O)Cc3csc(C)n3)CC2)ccn1	0.872	5.41	0.202	-1.96	-2.7	4.76	20.2	9.24	2.65	9.76	-3.36
O=C(c1cccc2c1OCO2)N1CCCC(n2cccn2)C1 (stereo unspecified)	-4.91	2.7	-10.6	1.58	-5.94	-1.2	8.29	10.5	0.493	3.7	-1.47
CC(=O)N1CCCC(Cc2cncc(Br)c2)CC1 (stereo unspecified)	-8.44	12.2	-0.231	1.66	2.77	-2.09	16.4	24.7	5.38	6.49	-26.1
Cc1cc(-c2cnc(NCc3cccnc3)nc2C(C)C)on1	-6.62	2.67	40.6	-1.45	-3.74	-2.1	3.79	56.7	1.06	1.28	-1.52
CCN(CC1CN(CCc2ccccn2)CCO1)c1cccnn1 (stereo unspecified)	-2.15	0	-5.23	-0.0186	4.77	3.12	14.7	-14.7	0.546	1.24	2.6
O=C(NC1CCS(=O)(=O)C1)N1CCN(c2cnccn2)CC1 (stereo unspecified)	-3.53	24.3	-10.3	4.95	1.58	-3.14	11.1	15.6	4.95	6.1	-6.05
CC(C)c1nn(C)c(N(C)C)c1CNCc1ccc2c(c1)OCO2	-3	7.89	-15.5	1.82	-7	2.16	-2.45	-9	-0.493	11.1	0.321
COc1ccc(-c2nnc(SC(C)C(=O)NCC(C)C)[nH]2)c(OC)c1 (stereo unspecified)	-3.62	10.5	2.87	6.11	1.27	-3.55	13.5	91.3	3.19	18.2	2.44

— ChEMBL document CHEMBL3988442, “University of Dundee, Small-Polar-MMV Screening Library” (2021)
